From PubChem
Most compounds without a hit are left out; they make up all but 12% or so of the library.
BAZ2B inh – blocks human BAZ2B; Potency, µM (highest dose often 114 µM), without a hit: at the highest dose activity change, negative = inhibition, actives largely listed as inhibitors; 360,000 tested, 4.4% active; AlphaScreen BAZ2B-H3K14Ac peptide displacement; also: % is scaled to controls: 0 for no effect and ±100 for the full control effect; nearly all actives have a fitted effect of over 60% in size
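Protein-peptide AlphaScreen: BAZ2B 50 nM, b-H3K14Ac 50 nM, 1x PBS pH 7.4 + 0.01% Tween-20. Preincubation 30 min RT; cpd 30 min RT (top 110 uM); beads 20 min RT, light-protected.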
HP1b chromo inh – inhibitors of HP1-beta chromodomain binding to methylated histone tails; AlphaScreen HP1-beta / biotin-H3K9me3 peptide binding; AID 540317; 390,000 tested, 0.56% active; Potency, µM (series often up to 114 µM), for inactives: at the top dose activity change, negative = inhibition, hits mostly inhibitors; P83916; also: nearly all actives have a fitted effect of over 70% in size
Target sequence (P83916 whole entry, looked up): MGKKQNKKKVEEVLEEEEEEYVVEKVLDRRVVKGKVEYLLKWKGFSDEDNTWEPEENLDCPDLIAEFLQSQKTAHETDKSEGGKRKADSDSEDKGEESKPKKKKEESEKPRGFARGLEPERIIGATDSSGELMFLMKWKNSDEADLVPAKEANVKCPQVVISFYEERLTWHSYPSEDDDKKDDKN
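Compound inhibition of the preformed complex between 50 nM HP1-beta and 50 nM biotinylated H3K9me3 peptide was read by AlphaScreen. Buffer was PBS pH 7.4 with 0.01% Tween-20. Incubations ran 30 min at room temperature, with 10 ug/mL donor/acceptor beads.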
L3MBTL1 block – blocks human L3MBTL1; Q9Y468; AlphaScreen L3MBTL1–H3K9me1 peptide binding; Potency, µM (top dose mostly 57.1 µM), inactives show at the highest dose activity, negative = inhibition, usual class: inhibitors; 230,000 tested, 0.66% active; also: % is scaled to controls: 0 for no effect and ±100 for the full control effect; nearly all actives have a fitted effect of over 60% in size
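L3MBTL1 (50 nM) pre-complexed 30 min with biotinylated H3(1-15)K9me1 peptide (75 nM), then compounds added for 30 min at room temperature; AlphaScreen streptavidin donor/nickel chelate acceptor beads (10 ug/mL final) read after 30 min dark incubation.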
JMJD2A Tudor inh – blocks the human JMJD2A Tudor domain; O75164; AID 504339; 390,000 tested, 4.4% active; Potency, µM (titrated, usually from 114 µM), inactives show at the top dose activity change, negative = inhibition, hits mostly inhibitors; AlphaScreen JMJD2A-Tudor / H3K4me3 peptide binding; also: % is scaled to controls: 0 for no effect and ±100 for the full control effect; nearly all actives have a fitted effect of over 50% in size
Sfp PPTase inh – Sfp phosphopantetheinyl transferase inhibition; Biochemical Sfp PPTase activity, qHTS; Potency, µM, without a hit: largest response in the series, negative = inhibition, usual class: inhibitors; 310,000 tested, 3.5% active; Q9F4F7;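 also: the enzyme is Sfp with the accession as filed and its product quenches rhodamine fluorescence; 0% = enzyme reaction without inhibitor and -100% = no enzyme wells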
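Sfp 15 nM + cpd, 15 min RT; start w/ rhodamine-CoA 5 uM, BHQ-2-YbbR 12.5 uM (final); 50 mM Hepes pH 7.6, 10 mM MgCl2, 0.01% NP-40, 0.01% BSA; read 525/598 nm at 0 and 30 min.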
G9a inh – blocks human histone lysine methyltransferase G9a; Q96KQ7; G9a H3K9 monomethylation, AlphaScreen, 2 h; Potency, µM (titrated, usually from 102 µM), inactives show at the highest dose activity, negative = inhibition, hits mostly inhibitors; 350,000 tested, 8.8% active; AID 504332; also: % is scaled to controls: 0 for no effect and ±100 for the full control effect; nearly all actives have a fitted effect of over 75% in size
Target sequence (Q96KQ7 913-1193 limits assumed): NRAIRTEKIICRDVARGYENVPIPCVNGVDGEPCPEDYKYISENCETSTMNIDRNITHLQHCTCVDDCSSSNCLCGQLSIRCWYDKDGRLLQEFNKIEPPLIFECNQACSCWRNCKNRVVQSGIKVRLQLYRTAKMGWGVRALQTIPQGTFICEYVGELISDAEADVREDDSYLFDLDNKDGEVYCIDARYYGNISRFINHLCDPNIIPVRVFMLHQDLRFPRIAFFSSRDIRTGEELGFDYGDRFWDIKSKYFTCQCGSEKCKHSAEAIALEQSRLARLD
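Chemiluminescent proximity detection of H3K9 monomethylation, read after 10 min bead incubation in the dark. Reaction: 20 nM G9a, 500 nM biotin-H3K9 peptide, 20 uM SAM cofactor, 2 h, room temperature, following 15 min enzyme-compound preincubation.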
* marks the source's active call; other numbers are inactive results; u = inconclusive; x = no result given; ! = not confirmed by another sample; [ ] = dose if it differs, or a comment. Calls follow the shape of the dose curve; as a rule, active = well fitted curve in the direction sought with a large enough effect; inconclusive = small, poorly fitted or top-dose-only effect, or another doubt; inactive = no such curve, though single readings can be large; an effect the other way counts as inactive or inconclusive. Potency is read from the fitted curve at half-maximal effect.

SMILES	BAZ2B inh	HP1b chromo inh	L3MBTL1 block	JMJD2A Tudor inh	Sfp PPTase inh	G9a inh
Cc1ccc(Cl)cc1N1CCN(C(=O)c2cn(CC(C)C)c(=O)c3c2c2ccccc2n3C)CC1	u	12%	x	-30%	x	u
Cc1nc2cc(F)ccc2n1C1CCN(Cc2nnnn2CCc2ccccc2)CC1	56µM*	-6%	x	-35%[57.1 µM]	0%	-16%[59 µM]
C=CCn1c(O)c(Cc2ccc(OCC)cc2)c(=O)[nH]c1=O	0%	-12%	x	32µM*	0%	3%
COc1cccc(N2C(=O)/C(=C/c3ccc(C)o3)C(=O)NC2=S)c1	50µM*	u	x	22µM*	25µM*	4.5µM*
CC(=O)c1c(O)n(-c2cccc(Cl)c2)c(=O)[nH]c1=O (tested in a mixture with another compound)	-29%	16%	-18%	-18%	-7%	50µM*
CCOC(=O)[C@]12Cc3cc(OC)ccc3[C@H]1N(Cc1ccccc1)C(=O)c1ccccc12	x	38%	x	-12%	x	x
CCC(C)C(=O)c1c(O)c(C)c2oc3c(C)c(O)c(C(=O)C(C)CC)c(O)c3c2c1O (centres undefined)	x	x	x	x	-7%	x
CC(=O)OC1CC2C(C)(C)C(O)C=C[C@@]2(C)C2CC[C@]3(C)C(=CC(=O)OC3c3ccoc3)[C@]12C (some centres undefined)	x	x	x	x	-6%	-19%[2.33 µM]
CC(=O)N1CC2CC(C1)c1cccc(=O)n1C2 (centres undefined)	x	x	x	x	6%	x
COc1ccc(NC(=O)N2CCC3(CC2)CCN(C(=O)Oc2ccccc2)CC3)cc1	x	x	x	x	12%	13%[12.7 µM]
C=C1[C@@H](C)[C@H]2[C@H](Cc3ccccc3)NC(=O)[C@]23[C@H](OC(C)=O)/C=C/[C@](C)(O)C(=O)[C@@H](C)C/C=C/[C@H]3[C@@H]1O	x	x	x	x	11%	5%[59 µM]
Cc1nc2cnc(N3CCNCC3)nc2n(C)c1=O	x	x	x	x	10%	0%[12.7 µM]
O=[N+]([O-])c1ccc(-c2ccc(C=Nc3cccc4ccccc34)o2)cc1	40µM*	u	-27%	16µM*	9%	6.3µM*
CCOC(=O)c1c(NC(=O)c2c(N)n(CCCOC)c3nc4ccccc4nc23)sc2c1CCCC2	-31%	-10%	-6%	-14%	56µM*	4%
CCOC(=O)CCN(SN(C)C(=O)Oc1cccc2c1OC(C)(C)C2)C(C)C	x	x	x	x	-13%	x
CCCCCCC(C)(C)c1ccc([C@@H]2C[C@H](O)CC[C@@H]2CCCO)c(O)c1	x	x	x	x	1%	x
CNc1ccc2oc(C[C@@H]3OC4(CC[C@@H]3C)O[C@H](C(C)C(=O)c3ccc[nH]3)[C@H](C)C[C@H]4C)nc2c1C(=O)O (some centres undefined)	x	x	x	x	17%	18µM*
CC(CO)(CO)N=Cc1c(O)n(-c2cccc3ccccc23)c(=O)[nH]c1=O	-1%	25%	x	6%	3%	-30%[59 µM]
Cn1ncc2c(NCc3ccc(F)cc3)ncnc21	1%	68%	x	-29%	x	-1%[59 µM]
C[C@]12CCC3C(CCC4=C(Cl)C(=O)CC[C@@]43C)C1CCC2O (some centres undefined)	x	x	x	x	6%	7%[12.7 µM]
O=C1NC(=O)N(c2ccccc2)C(=O)/C1=C/c1coc2ccc(O)cc2c1=O	u	12%	x	u	50µM*	-114%[59 µM]
C(#CCN1CCCCC1)COCc1ccccc1	-14%	49%	-4%	-5%	5%	x
O=C(CSc1nc2c([nH]c3ccccc32)c(=O)n1-c1ccccc1)c1ccccc1	1%	11%[57 µM]	x	u	x	12%[59 µM]
COc1cc2c(cc1OC)[C@@H]1C(=O)c3ccc4oc(C(C)C)cc4c3OC1CO2 (some centres undefined)	x	x	x	x	-40%	u
CC(C)CC[C@@H](O)[C@](C)(O)C1CC[C@@]2(O)C3=CC(=O)[C@@H]4C[C@@H](O)[C@@H](O)C[C@]4(C)C3CC[C@]12C (some centres undefined)	x	44%	0%	-6%	x	x
SMILES	BAZ2B inh	HP1b chromo inh	L3MBTL1 block	JMJD2A Tudor inh	Sfp PPTase inh	G9a inh
CC(=O)NC(Cc1ccc(N(CCCl)CCCl)cc1)C(=O)NC(CC(C)C)C(=O)O (centres undefined)	u	15%	-6%	-27%	u	50µM*
O=C(O)c1cc(O)c(O)c(O)c1	x	x	x	x	8.9µM*!	2µM*
CC1=C(C(=O)O)N2C(=O)C(NC(=O)c3nn(C)cc3[N+](=O)[O-])C2SC1 (centres undefined)	50µM*	3%	11%	u	4µM*	3.5µM*
OCC(Br)(Br)Br	x	x	x	x	7%	x
CN(C)c1ccc(/C=C2\C(=O)NC(=O)N(CCc3ccc(F)cc3)C2=O)cc1	u	28%	x	u	-18%	45µM*
CO[C@@H](C)[C@](O)(C(=O)OCC1=CCN2CC[C@@H](O)[C@H]12)C(C)C	x	x	x	x	14%	25%[21.5 µM]
COC(=O)C(O)(c1c[nH]c2ccccc12)C(F)(F)F (centres undefined)	8%	32%	-2%	-13%	7%	8%
O=C1NC(=O)C(=Cc2ccccc2OCCOc2ccc([N+](=O)[O-])cc2)C(=O)N1	u	26%	-20%	89µM*	50µM*	16µM*
Nc1ccc2c3c(cccc13)CC2	u	-11%	-8%	-32%	-5%	40µM*
c1ccc(CCNCc2ccccc2)cc1	3%	15%	13%	-9%	-5%	6%
c1cnc(N2CCC3(CCNCC3)CC2)nc1	x	x	x	x	u	-4%[12.7 µM]
Cc1cc(C=C2C(=O)N(C)C(=S)N(C)C2=O)c(C)n1-c1ccncc1	-25%	u	-22%	45µM*	40µM*	50µM*
Cc1cc(C)n(-c2ccc(NN=C(C#N)C#N)cc2)n1	32µM*	2%	-16%	u	u	x
CC[N+](C)(CC)CCOC(=O)C(O)(c1ccccc1)c1ccccc1	x	x	x	x	16%	-37%[12.7 µM]
CC(C)Oc1ccc(CNC(=O)Oc2ccccc2)cc1	-4%	24%	-2%	-13%	3%	u
O=C1[C@H]2[C@@H](C3CC3)N3C(=O)CN(CC4CC4)C(=O)[C@@]3(Cc3ccccc3)[C@H]2C(=O)N1c1ccccc1	x	45%	7%	-10%	x	x
CCC(CC)c1nnc(NC(=O)CC(C)c2ccccc2)s1 (centres undefined)	1%	-14%	5%	-14%	-17%	u
COC(=O)Cn1cc(/C=C2\C(=O)NC(=O)N(c3ccc(OC)cc3)C2=O)c2ccccc21	-4%	-5%	x	4%	-23%	28%[0.501 µM]
CCc1nnc(NS(=O)(=O)c2ccc(N=Cc3c(O)n(-c4ccc(Cl)cc4)c(=O)[nH]c3=O)cc2)s1	-14%	-3%	12%	35µM*	13%	u
O=C(NC1C(=O)NNC1c1ccc(Cl)cc1)c1ccc(F)cc1 (centres undefined)	-14%	8%	-5%	-26%	-2%	u
